Laboratory results as given in PubChem BioAssay (NCATS).
Results filed as inconclusive are left out. Activity calls are given as the source filed them. Calls follow the shape of the full dose curve.

Test: qHTS assay for small molecule disruptors of the mitochondrial membrane potential - 5 hr assay (AID 651755); also: nearly all actives have a fitted effect of over 40% in size
Conditions: JC-1-type ratio dye; series mostly up to 92.2 µM; ratio change, negative = disruption: at the top concentration
From the text: National Center for Advancing Translational Sciences [NCATS]
NIH Chemical Genomics Center [NCGC]
National Institutes of Environmental Health Sciences [NIEHS]
National Toxicology Program [NTP]
Mitochondrial membrane potential (MMP), one of the parameters for mitochondrial function, is generated by mitochondrial electron transport chain that creates an electrochemical gradient by a series of redox reactions. This gradient drives the synthesis of ATP, a crucial molecule for various cellular processes. Measuring MMP in living cells is commonly used to assess the effect of chemicals on mitochondrial function. […] The dye accumulates in the mitochondria of healthy cells as aggregates, with red fluorescence. The mitochondrial potential collapses and the dye can no longer accumulate in the mitochondria and remains in the cytoplasm in monomers, with green fluorescence.
2,000 HepG2 cells in 5 uL/well were dispensed into black, clear-bottom 1536-well plates using a Multidrop Combi (Thermo Scientific) dispenser. The assay plates were incubated overnight at 37C to allow cells to attach to the wells, followed by the transfer of 23 nL compound or DMSO vehicle by a pin tool (Kalypsys). The plates were incubated for 5 hr at 37C and 5% CO2, followed by the addition of 5 uL of 2X Mito-MPS dye (BD Biosciences) into each well using Flying Reagent Dispenser (Aurora Discovery) and then following 30 min incubation at 37C. Fluorescence intensity (490nm excitation and 535nm emission for monomers; and 540nm excitation and 590nm emissions for aggregates) was measured using an Envision plate reader.
% is scaled to controls: 0 for no effect and ±100 for the full control effect; potency is read from the fitted curve at half-maximal effect.

| SMILES | ratio change, negative = disruption | Potency |
| --- | --- | --- |
| N#Cc1ccccc1 | -2.6% (inactive) | – |
| C/C=C1\CC2C=CC1C2 (stereo not given) | 1.12% (inactive) | – |
| CC1(N)CCC(C(C)(C)N)CC1 (stereo not given) | -4.07% (inactive) | – |
| CCCCC(CC)C(=O)O (stereo not given) | 1.89% (inactive) | – |
| NC(=S)NNC(N)=S | 1.2% (inactive) | – |
| O=C(O)c1cccc(Cl)c1Cl | 5.65% (inactive) | – |
| CCC(C)(C)C | 1.6% (inactive) | – |
| C=CCOC(=O)COCCC(C)C | 7.45% (inactive) | – |
| CCOc1ccc(NC(C)=O)cc1N | -2.66% (inactive) | – |
| CC(=O)OCc1ccco1 | -6.16% (inactive) | – |
| Cc1ccc(C)c(N)c1 | -2.95% (inactive) | – |
| NC(N)=S | 4.8% (inactive) | – |
| Cc1cccc([N+](=O)[O-])c1C(=O)O | 0.258% (inactive) | – |
| Nc1cc(S(=O)(=O)O)ccc1O | 6.33% (inactive) | – |
| CC(C)=CCC/C(C)=C/C=O | -2.14% (inactive) | – |
| C=CCn1c(=O)n(CC=C)c(=O)n(CC=C)c1=O | 2.4% (inactive) | – |
| Cc1cc(C)c(N)cc1C | 0.0653% (inactive) | – |
| Nc1cccc(S(=O)(=O)O)c1 | 7.53% (inactive) | – |
| Cc1ccc2c(c1[N+](=O)[O-])C(=O)c1ccccc1C2=O | – | 1.33 µM (active) |
| Cc1ccc(C(C)(C)C)cc1 | -0.35% (inactive) | – |

| SMILES | ratio change, negative = disruption | Potency |
| --- | --- | --- |
| CN(C)c1cccc(O)c1 | 9.12% (inactive) | – |
| O=[N+]([O-])c1cccc(C(F)(F)F)c1 | 2.45% (inactive) | – |
| O=CNc1ccccc1 | -9.67% (inactive) | – |
| Cc1ccccc1C(=O)O | 2.79% (inactive) | – |
| CCCCC/C=C/C=C/C=O | 11.1% (inactive) | – |
| Cc1ccc2cccnc2c1 | -5.77% (inactive) | – |
| O=C1CCCCC1 | 2.78% (inactive) | – |
| CCCCCCO | 1.39% (inactive) | – |
| C=C(C)C(=O)OCCCCCCCCCC | 0.464% (inactive) | – |
| C=CC(=O)OCCCC | 1.74% (inactive) | – |
| O=[N+]([O-])c1cc(C(F)(F)F)ccc1Cl | 1.6% (inactive) | – |
| CCC(C)O (stereo not given) | -0.316% (inactive) | – |
| O=C(O)c1cc(Cl)cc(Cl)c1 | -4.25% (inactive) | – |
| Cc1ccc2ncccc2c1 | 2.78% (inactive) | – |
| NC(=O)NC(N)=O | 1.96% (inactive) | – |
| CC(=O)CCc1ccccc1 | -3.18% (inactive) | – |
| CCCCC=O | -3.36% (inactive) | – |
| CC(=O)Nc1cccc(N)c1 | 0.681% (inactive) | – |
| Cc1cc(C(=O)O)ccc1[N+](=O)[O-] | -11.4% (inactive) | – |
| Oc1c(Cl)ccc(Cl)c1Cl | -15.3% (inactive) | – |
